The structures appear in SMILES notation. Several values for one entry are separate records, joined by “and”; a condition that tells them apart may be missing. Identical values can stand only once. Results filed as inconclusive are left out. Some compounds were tested as several samples or in several runs, with calls that do not always agree. Activity calls are given as the source filed them. How the source made its calls, unless noted: active means hit-call score of the fitted dose curve at least 0.9, where 1 is the maximum; inactive means score below 0.9.

In test [1] the target is Retinoic acid receptor RXR-alpha (Homo sapiens) (UniProt P19793). Put plainly: ATG_RXRa_TRANS: Attagene TRANS-FACTORIAL HepG2 Assay for human Retinoid X Receptor alpha (RXRa) (AID 2283012; active means hit-call score of the fitted dose curve at least 0.9, where 1 is the maximum). The method in brief: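 TRANS format reporting activity of exogenous RXRa-Gal4 chimera in transiently transfected HepG2, 24 h exposure. Reporter transcripts quantified by RT-PCR with capillary electrophoresis, with gain of signal scored relative to DMSO.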

In test [2] the target is human Retinoid X Receptor beta (RXRb), RXRB (gene 6257) (UniProt P28702). Put plainly: ATG_RXRb_TRANS: Attagene TRANS-FACTORIAL HepG2 Assay for human Retinoid X Receptor beta (RXRb) (AID 2283013; active means hit-call score of the fitted dose curve at least 0.9, where 1 is the maximum). The method in brief:
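Readout is reporter transcript induction after 24 h dosing. It is measured by RT-PCR of total RNA followed by fluorescent capillary electrophoresis. HepG2 liver cells carry transfected multiple reporter units driven by an exogenous RXRb-Gal4 fusion; activity is relative to DMSO.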

Test [3] addresses human Thyroid Receptor alpha (THRa1), THRA (gene 7067) (UniProt P10827). Kind of test: ATG_THRa1_TRANS: Attagene TRANS-FACTORIAL HepG2 Assay for human Thyroid Receptor alpha (THRa1) (AID 2283014; active means hit-call score of the fitted dose curve at least 0.9, where 1 is the maximum). The method in brief: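 HepG2 cells transiently transfected with chimeric NR-Gal4 and GAL4-UAS reporter units, dosed 24 h. Reporter mRNA quantified by RT-PCR, fluorescent labeling, HpaI digestion and capillary electrophoresis; gain-of-signal fit versus DMSO.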

Test [4] concerns the target human Vitamin D Receptor (VDR), VDR (gene 7421) (UniProt P11473). Put plainly: ATG_VDR_TRANS: Attagene TRANS-FACTORIAL HepG2 Assay for human Vitamin D Receptor (VDR) (AID 2283022; active means hit-call score of the fitted dose curve at least 0.9, where 1 is the maximum). The method in brief: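 HepG2 cells were transiently transfected with GAL4-UAS reporter units and a chimeric VDR-Gal4 construct, then dosed for 24 hours. Reporter mRNA was quantified by RT-PCR, fluorescent labeling, HpaI digestion and capillary electrophoresis; gain of signal analysed vs DMSO.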

Read-out in test [5]: E-selectin (Homo sapiens) (UniProt P16581)
Kind of test: BSK_3C_Eselectin: BioMAP Diversity Plus: 3C Assay for Eselectin Biomarker Activity (AID 2283015).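 On outcome: cell surface E-selectin protein quantified by ELISA 24 h after dosing.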 The conditions noted are these: primary human endothelial cells (HUVEC); actives raise or lower the signal. The method in brief:
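Primary human umbilical vein endothelial cells (3C system), read 24 h after compound addition; E-selectin measured by ELISA. Bidirectional curve fitting against DMSO baseline; cytotoxicity by parallel SRB total-protein staining.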

Read-out in test [6]: Interleukin-1 alpha (IL1a), IL1A (gene 3552)
Put plainly: BSK_BE3C_IL1a: BioMAP Diversity Plus: BE3C Assay for Interleukin-1 alpha (IL1a) Biomarker Activity (AID 2283016). Conditions: primary human bronchial epithelial cells; actives raise or lower the signal. The method in brief: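 IL-1a measured by ELISA after 24 h treatment of human primary bronchial epithelial cells, with gain or loss of signal fitted versus DMSO. Parallel cultures stained with SRB gauge overt cytotoxicity.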

Read-out in test [7]: Monocyte Chemoattractant Protein-1 (MCP1), CCL2 (gene 6347)
Kind of test: BSK_3C_MCP1: BioMAP Diversity Plus: 3C Assay for Monocyte Chemoattractant Protein-1 (MCP1) Biomarker Activity (AID 2283017). Conditions: primary human endothelial cells (HUVEC); actives raise or lower the signal. The method in brief:
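Human umbilical vein endothelial cells (3C system) exposed to chemicals for 24 h; MCP-1 quantified by ELISA against the DMSO baseline with bidirectional fitting, and parallel SRB staining used to assess cytotoxicity.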

Read-out in test [8]: Monocyte Chemoattractant Protein-1 (MCP1), CCL2 (gene 6347)
Put plainly: BSK_4H_MCP1: BioMAP Diversity Plus: 4H Assay for Monocyte Chemoattractant Protein-1 (MCP1) Biomarker Activity (AID 2283018). Conditions: primary human endothelial cells (HUVEC); actives raise or lower the signal. The method in brief: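 ELISA of MCP-1 (CCL2) 24 h after chemical dosing of HUVEC in the BioMAP 4H system. Gain or loss versus DMSO fitted; parallel SRB staining (560 nm) tracked overt cytotoxicity.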

Read-out in test [9]: Human Leukocyte Antigen - DR isotype (HLADR), HLA-DRA (gene 3122)
Kind of test: BSK_3C_HLADR: BioMAP Diversity Plus: 3C Assay for Human Leukocyte Antigen - DR isotype (HLADR) Biomarker Activity (AID 2283019). Conditions: primary human endothelial cells (HUVEC); actives raise or lower the signal. The method in brief: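 HUVEC monoculture, HLA-DR measured by ELISA 24 h after chemical dosing. Fitted bidirectionally against DMSO baseline; parallel SRB staining assessed cytotoxicity, with 3C proliferation read by SRB at 48 h.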

Read-out in test [10]: Interleukin-8 (IL8), CXCL8 (gene 3576)
Put plainly: BSK_3C_IL8: BioMAP Diversity Plus: 3C Assay for Interleukin-8 (IL8) Biomarker Activity (AID 2283020). The conditions noted are these: primary human endothelial cells (HUVEC); actives raise or lower the signal. The method in brief:
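IL-8 was measured by ELISA in HUVEC cultures 24 h after chemical dosing, with gain or loss of signal fitted relative to DMSO. Parallel SRB total-protein staining tracked overt cytotoxicity.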

Read-out in test [11]: Monokine induced gamma interferon (MIG), CXCL9 (gene 4283)
Kind of test: BSK_3C_MIG: BioMAP Diversity Plus: 3C Assay for Monokine induced gamma interferon (MIG) Biomarker Activity (AID 2283021). The conditions noted are these: primary human endothelial cells (HUVEC); actives raise or lower the signal. The method in brief: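 ELISA measurement of MIG in human umbilical vein endothelial cells 24 h after treatment. Cytotoxicity tracked by SRB staining in parallel cultures; gain or loss of signal fitted relative to DMSO.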

Test [12] is described as follows: BSK_3C_SRB: Viability Assessment in the BioMAP Diversity Plus: 3C Assay (AID 2283023).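 Further: fitted both ways against DMSO so a hit may be signal rise or drop.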 The conditions noted are these: primary human endothelial cells (HUVEC). The method in brief:
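Human umbilical vein endothelial cells in the 3C system, treated 24 h. Total protein measured by 0.1% sulforhodamine B staining after 10% TCA fixation, read at 560 nm; bidirectional fit versus DMSO.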

Read-out in test [13]: Matrix Metallopeptidase 1 (MMP1), MMP1 (gene 4312)
Put plainly: BSK_BE3C_MMP1: BioMAP Diversity Plus: BE3C Assay for Matrix Metallopeptidase 1 (MMP1) Biomarker Activity (AID 2283024). The conditions noted are these: primary human bronchial epithelial cells; actives raise or lower the signal. The method in brief:
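ELISA measurement of MMP-1 after 24 h compound exposure of primary human bronchial epithelial cells. Changes in either direction fitted relative to DMSO; parallel SRB staining checked overt cytotoxicity.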

Read-out in test [14]: Pselectin, SELP (gene 6403)
Put plainly: BSK_4H_Pselectin: BioMAP Diversity Plus: 4H Assay for Pselectin Biomarker Activity (AID 2283026). The conditions noted are these: primary human endothelial cells (HUVEC); actives raise or lower the signal. The method in brief: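 ELISA of surface P-selectin on HUVEC, 24 h after dosing, with parallel SRB staining (0.1% after 10% TCA fixation, 560 nm) for overt cytotoxicity. Activity fitted in both directions relative to DMSO.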

A short description of test [15]: BSK_4H_SRB: Viability Assessment in the BioMAP Diversity Plus: 4H Assay (AID 2283027).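 Further: cells exposed to compound for 24 h before staining.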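 On AC50: curves fitted both ways versus DMSO so AC50 may be loss or gain.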 The conditions noted are these: primary human endothelial cells (HUVEC). The method in brief: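 HUVEC, 24 h post-dose; 10% TCA fix, 0.1% SRB stain, A560 nm. Total protein = overt cytotoxicity, parallel to biomarker read. Bidirectional fit vs DMSO baseline.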
Read-out in test [16]: Thrombomodulin, THBD (gene 7056)
Put plainly: BSK_3C_Thrombomodulin: BioMAP Diversity Plus: 3C Assay for Thrombomodulin Biomarker Activity (AID 2283029). Conditions: primary human endothelial cells (HUVEC); actives raise or lower the signal. The method in brief:
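ELISA measurement of thrombomodulin on HUVEC surface 24 h after chemical dosing; activity fitted in both directions relative to DMSO vehicle.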

Read-out in test [17]: Urokinase-type plasminogen activator receptor (uPAR), PLAUR (gene 5329)
Kind of test: BSK_4H_uPAR: BioMAP Diversity Plus: 4H Assay for Urokinase-type plasminogen activator receptor (uPAR) Biomarker Activity (AID 2283030). The conditions noted are these: primary human endothelial cells (HUVEC); actives raise or lower the signal. The method in brief: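 Human umbilical vein endothelial cells in the 4H system, 24 h after chemical dosing. Cell-surface uPAR measured by ELISA, fitted in both directions versus DMSO; cytotoxicity checked by SRB total protein in parallel cultures.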

Test [18] can be described thus: BSK_BE3C_SRB: Viability Assessment in the BioMAP Diversity Plus: BE3C Assay (AID 2283028). Conditions: primary human bronchial epithelial cells. The method in brief: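 Human bronchial epithelial primary cells in confluent culture, 24 h after chemical dosing; total protein by 0.1% SRB staining after 10% TCA fixation, read at 560 nm. Bidirectional fitting versus DMSO baseline.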

Chain of E-selectin (Homo sapiens) (P16581 whole entry, looked up): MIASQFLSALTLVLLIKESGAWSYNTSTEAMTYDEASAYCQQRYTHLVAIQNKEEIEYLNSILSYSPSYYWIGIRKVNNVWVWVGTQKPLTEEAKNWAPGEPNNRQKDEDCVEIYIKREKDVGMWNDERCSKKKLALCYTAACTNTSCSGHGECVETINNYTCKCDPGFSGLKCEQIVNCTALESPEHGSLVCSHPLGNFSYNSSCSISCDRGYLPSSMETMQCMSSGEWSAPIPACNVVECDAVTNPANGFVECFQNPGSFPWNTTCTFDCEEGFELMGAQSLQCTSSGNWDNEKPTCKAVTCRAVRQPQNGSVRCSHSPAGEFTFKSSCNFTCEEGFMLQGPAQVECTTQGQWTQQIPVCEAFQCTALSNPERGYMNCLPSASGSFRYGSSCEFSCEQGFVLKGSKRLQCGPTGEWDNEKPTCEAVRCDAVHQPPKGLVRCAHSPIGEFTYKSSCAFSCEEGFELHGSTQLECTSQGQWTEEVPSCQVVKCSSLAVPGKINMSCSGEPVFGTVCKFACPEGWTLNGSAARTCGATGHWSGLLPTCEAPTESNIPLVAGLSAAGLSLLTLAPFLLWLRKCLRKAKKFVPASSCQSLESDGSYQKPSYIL
Chain of Retinoic acid receptor RXR-alpha (Homo sapiens) (P19793 whole entry, looked up, the tested form may be a part): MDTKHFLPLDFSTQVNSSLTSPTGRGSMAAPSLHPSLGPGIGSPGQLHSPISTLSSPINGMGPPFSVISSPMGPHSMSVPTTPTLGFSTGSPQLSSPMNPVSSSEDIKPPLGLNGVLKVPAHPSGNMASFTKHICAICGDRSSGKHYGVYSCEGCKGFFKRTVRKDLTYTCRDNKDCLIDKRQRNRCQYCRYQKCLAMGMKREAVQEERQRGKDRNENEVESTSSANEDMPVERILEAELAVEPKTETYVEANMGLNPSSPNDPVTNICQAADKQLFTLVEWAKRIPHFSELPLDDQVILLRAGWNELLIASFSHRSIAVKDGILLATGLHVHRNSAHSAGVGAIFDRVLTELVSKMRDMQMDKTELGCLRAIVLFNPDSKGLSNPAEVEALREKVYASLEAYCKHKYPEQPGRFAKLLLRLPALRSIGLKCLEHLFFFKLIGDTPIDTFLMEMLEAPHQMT
Chain of human Vitamin D Receptor (VDR), VDR (gene 7421) (P11473 whole entry, looked up, the tested form may be a part): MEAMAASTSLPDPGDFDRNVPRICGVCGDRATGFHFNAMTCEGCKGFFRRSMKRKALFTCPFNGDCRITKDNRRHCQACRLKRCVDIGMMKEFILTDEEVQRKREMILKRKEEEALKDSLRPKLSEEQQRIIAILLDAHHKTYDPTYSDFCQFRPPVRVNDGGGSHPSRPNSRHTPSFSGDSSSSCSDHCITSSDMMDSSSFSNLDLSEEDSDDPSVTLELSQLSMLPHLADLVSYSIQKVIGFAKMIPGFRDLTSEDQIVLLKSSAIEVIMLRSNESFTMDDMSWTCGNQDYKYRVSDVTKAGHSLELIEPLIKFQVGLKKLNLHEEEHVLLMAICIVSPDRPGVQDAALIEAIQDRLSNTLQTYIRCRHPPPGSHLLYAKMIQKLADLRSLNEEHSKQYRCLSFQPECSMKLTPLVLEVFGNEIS
Chain of human Retinoid X Receptor beta (RXRb), RXRB (gene 6257) (P28702 whole entry, looked up, the tested form may be a part): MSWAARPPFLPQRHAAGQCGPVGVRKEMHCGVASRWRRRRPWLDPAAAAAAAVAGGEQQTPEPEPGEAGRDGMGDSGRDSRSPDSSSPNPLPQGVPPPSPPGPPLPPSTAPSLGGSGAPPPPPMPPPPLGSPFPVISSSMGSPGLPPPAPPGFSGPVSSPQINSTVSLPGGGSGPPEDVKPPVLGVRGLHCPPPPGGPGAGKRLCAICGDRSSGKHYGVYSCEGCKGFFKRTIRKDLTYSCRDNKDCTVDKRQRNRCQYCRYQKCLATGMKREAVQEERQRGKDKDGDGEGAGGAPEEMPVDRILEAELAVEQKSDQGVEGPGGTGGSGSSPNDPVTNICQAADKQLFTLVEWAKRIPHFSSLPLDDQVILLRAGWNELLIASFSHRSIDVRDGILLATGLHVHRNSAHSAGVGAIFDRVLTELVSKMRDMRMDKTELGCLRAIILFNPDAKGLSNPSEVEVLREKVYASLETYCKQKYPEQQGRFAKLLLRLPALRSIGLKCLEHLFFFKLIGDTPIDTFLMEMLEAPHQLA
Chain of human Thyroid Receptor alpha (THRa1), THRA (gene 7067) (P10827 whole entry, looked up, the tested form may be a part): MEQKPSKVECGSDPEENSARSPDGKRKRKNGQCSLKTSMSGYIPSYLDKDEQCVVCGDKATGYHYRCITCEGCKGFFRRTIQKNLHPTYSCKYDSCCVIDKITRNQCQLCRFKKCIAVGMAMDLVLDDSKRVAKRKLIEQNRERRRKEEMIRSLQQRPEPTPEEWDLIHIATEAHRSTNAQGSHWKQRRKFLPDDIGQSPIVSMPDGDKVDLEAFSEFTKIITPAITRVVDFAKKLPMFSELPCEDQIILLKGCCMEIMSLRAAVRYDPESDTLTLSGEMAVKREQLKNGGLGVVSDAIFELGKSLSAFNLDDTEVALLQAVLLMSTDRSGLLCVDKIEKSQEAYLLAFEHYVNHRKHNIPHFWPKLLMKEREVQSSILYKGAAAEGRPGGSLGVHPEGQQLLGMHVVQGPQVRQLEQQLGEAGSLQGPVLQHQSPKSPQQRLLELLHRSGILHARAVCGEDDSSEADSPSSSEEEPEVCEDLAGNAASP

The AC50 is the concentration giving half of the maximal activity seen. Consider `CC(C)(C)c1cc(Cc2cc(C(C)(C)C)c(O)c(C(C)(C)C)c2)cc(C(C)(C)C)c1O`, for which the outcome in test [1], in test [3] and in [4] was inactive. The AC50 in test [2] is 15.7 µM (active).
`OCC(F)(F)C(F)(F)C(F)(F)CO`: the call in test [1], in test [5], in test [6], in test [7], in test [8] and in test [9] was inactive. Besides, the result in test [10], in test [11], in test [4], in test [12], in test [13] and in test [14] was inactive. In addition, the result in test [15], in test [16] and in test [17] was inactive.
With `FC(F)(F)C(F)(F)C(F)(F)C(F)(F)C(F)(F)C(F)(F)CC[Si](Cl)(Cl)Cl`, the molecule was classed as inactive in test [1], in test [2], in test [5], in test [6], in [7] and in [8]. The outcome in test [9], in test [10], in [4], in test [12], in test [13] and in test [14] was inactive. Besides, the result in test [15], in test [18], in test [16] and in test [17] was inactive.
Consider `O=C(F)C1(F)C(F)(F)C(F)(F)C(F)(F)C(F)(F)C1(F)F`, for which the result in test [5], in test [6], in test [7], in test [8], in test [9] and in test [10] was inactive. For the same molecule, the molecule was classed as inactive in test [4], in [12], in test [13], in [14], in test [15] and in [18]. Also, the outcome in [16] and in [17] was inactive.
Regarding `CCN=C1C=CC(=C(c2ccc(N(CC)CC)cc2)c2ccc(N(CC)CC)cc2)c2ccccc21`, the call in test [1], in [13] and in test [18] was inactive. For the same molecule, the AC50 is 3.62 µM (active) and 2.78 µM (active) in test [5]; 1.99 µM (active) and 1.72 µM (active) in test [6]; 2.22 µM (active) and 2.19 µM (active) in [7]; 1.03 µM (active) and 1.16 µM (active) in [8]; 1.95 µM (active) and 1.7 µM (active) in test [9]; 4.77 µM (active) and 4.29 µM (active) in test [10]. The AC50 in test [12] was 1.6 µM (active) and 1.67 µM (active); in test [13], 3.21 µM (active); in [14], 1.46 µM (active) and 957 nM (active); in [15], 1.76 µM (active) and 1.74 µM (active); in test [16] it was 4.54 µM (active) and 3.14 µM (active); in test [17], 4.99 µM (active) and 2.26 µM (active).
With `OCCCCC(F)(F)C(F)(F)C(F)(F)C(F)(F)F`, the outcome in [1], in test [5], in test [6], in test [7], in test [8] and in test [9] was inactive. The outcome in test [10], in [4], in [12], in test [13], in test [14] and in test [15] was inactive. Further, the result in test [16] and in test [17] was inactive.

For the origin of these results see PubChem BioAssay (EPA / NIEHS).
